The whole screen tested about 190,000 compounds, of which about 810 (0.43%) were called active. Cut-off read from the data, not from the text of the source: active = inhibition above about 50%; inactive = the rest. Many of the other results were omitted from the sample, so actives are more common in it than they were.
Biological target: Mannose-6-phosphate isomerase (Homo sapiens) (UniProt P34949)
Test: MPI enzyme activity inhibition – biochemical, fluorescence intensity, coupled assay, primary screen (AID 1209);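 note: plate controls were DMSO vehicle for no effect and wells lacking substrate for full effect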
Conditions: purified PMI enzyme, at 20 µM, hits give high values

Chain of Mannose-6-phosphate isomerase (Homo sapiens) (P34949 whole entry, looked up): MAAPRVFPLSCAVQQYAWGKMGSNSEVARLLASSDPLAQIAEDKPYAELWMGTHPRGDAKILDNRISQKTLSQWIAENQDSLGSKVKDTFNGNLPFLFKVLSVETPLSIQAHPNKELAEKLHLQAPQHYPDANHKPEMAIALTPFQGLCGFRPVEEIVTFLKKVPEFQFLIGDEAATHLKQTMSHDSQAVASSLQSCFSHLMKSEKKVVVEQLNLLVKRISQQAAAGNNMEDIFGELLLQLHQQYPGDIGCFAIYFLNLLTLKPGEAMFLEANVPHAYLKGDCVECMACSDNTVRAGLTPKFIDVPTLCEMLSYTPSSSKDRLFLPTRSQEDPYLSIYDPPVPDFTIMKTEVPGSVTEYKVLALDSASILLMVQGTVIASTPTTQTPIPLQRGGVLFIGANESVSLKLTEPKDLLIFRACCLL

inhibition, active:
Cc1ccc(S(=O)(=O)NCc2ccc(/C=C(/C#N)C(=O)NCc3ccccc3)o2)cc1 58.4%, Cc1ccc(NC(=S)Nc2ccc3nc(-c4ccccn4)c(-c4ccccn4)nc3c2)cc1C 76.2%, O=C(Nc1nnc(COc2ccc(Cl)cc2)s1)c1ccco1 62.4%, Cc1ccc(C2=NC(=O)/C(=C/c3cc(O)c(O)c(Br)c3)S2)cc1 81.3%, CCOCC(=O)Nc1nc2ccc(C)cc2s1 110%, O=C1C(=O)c2c(C(=O)c3ccccc3)coc2-c2ccccc21 73.4%, O=C(O)c1cccc(N2C(=O)/C(=C/c3ccc(SCc4ccc(Cl)cc4)o3)SC2=S)c1 73.3%, Cc1c(N=C2C=C(Br)C(=O)C(Br)=C2)c(=O)n(-c2ccccc2)n1C 64.3%, COc1cc(N=c2ssnc2Cl)c(OC)cc1Cl 98.9%, O=C(NCCN1CCOCC1)NC1(C(F)(F)F)Oc2ccc(Cl)cc2O1 (configuration not stated) 60.2%, COc1ccc(O)c(/C=N/c2sc(C)c(C)c2C#N)c1 53.8%, CCOC(=O)C1=C(C)NC(=O)CC1c1cc2c(cc1[N+](=O)[O-])OCO2 (configuration not stated) 53.2%, CCOC(=O)c1sc(N)c(C(N)=O)c1C 64.3%, CC1(C#CC[N+]2(C)CCCCC2)CCC2C(O1)c1ccccc1OC2(C)C (configuration not stated) 105%, Cc1ccc(C(=O)c2c(NC(=O)c3ccccc3)sc(C)c2C)cc1 59.8%, CC1(C)C(=O)OC(c2cccn2-c2ccc([N+](=O)[O-])cc2)C(C)(C)C1=O (configuration not stated) 67.5%, S=C(Nc1cccc(Cl)c1)Nc1cccc2cnccc12 57.2%, CNC[C@H](O)c1ccc(O)c(O)c1 63.2%, CC(=O)N1CCc2c(sc(NC(=O)c3ccc([N+](=O)[O-])o3)c2C#N)C1 59%, Clc1ccccc1-c1nnc2sc(C3COc4ccccc4O3)nn12 (configuration not stated) 50%

inhibition, inactive:
COc1cc(C(=O)N/N=C/c2ccc(OC)c(CN3CCN(c4ccc(F)cc4)CC3)c2)ccc1O 22.3%, COCCNC(=O)NC1(C(F)(F)F)Oc2ccc(Cl)cc2O1 (configuration not stated) 22.5%, Cc1cc(C)n(-c2ccc([N+](=O)[O-])cc2)n1 7%, O=C(c1cc(Cl)ccc1[N+](=O)[O-])N1CCc2ccccc2C1 7.8%, C[C@H]1CN=C2N(CCNC(=O)CCC3CCCCC3)[C@H](Cc3ccc(O)cc3)CN21 2.5%, CCN(CC)Cc1cc(NC2=NS(=O)(=O)c3ccccc32)ccc1OC(=O)c1ccccc1 -5.8%, CCNc1nc(N2CCOCC2)nc(N(c2ccccc2)c2ccccc2)n1 13%, Cc1noc(C)c1C(=O)OCC(=O)NC(=O)NC12CC3CC(CC(C3)C1)C2 -2.2%, CCC(Oc1ccc2c(c1)C(=O)CC(C)(C)O2)C(=O)NCCN1CCCCCC1 (configuration not stated) 20%, CCN(CC)c1ccc(/C=N/N=C(c2ccccc2)c2ccccc2)c(O)c1 0.4%, O=C(CSc1nnc(-c2ccccc2)c(-c2ccccc2)n1)NC1CCS(=O)(=O)C1 (configuration not stated) -3.8%, CC(NC(=O)c1sc2ccccc2c1Cl)C1CCCO1 (configuration not stated) 6.7%, O=C(O)CCn1cc(/C=C2\SC(=S)NC2=O)c(-c2ccccc2)n1 -4.7%, Cc1sc(/N=C/c2ccccc2O)c(C#N)c1C 0.9%, COc1cccc(-n2c(SCC(N)=O)nc3ccccc3c2=O)c1 2.2%, COc1cc2c(cc1O)CC[C@@H]1[C@@H]2CC[C@]2(C)[C@@H](O)CC[C@@H]12 1.7%, Cc1nc(SC(C(=O)c2ccccc2)c2ccccc2)n[nH]1 (configuration not stated) 2%, CCCCCn1c(NC(=O)c2ccco2)c(S(=O)(=O)c2ccc(C)cc2)c2nc3ccccc3nc21 20%, CC(/C=C/c1ccccc1)NC(N)=O (configuration not stated) -3.3%, COc1cc(C(=O)O/N=C2/C=CC(=O)C(C)=C2C)cc(OC)c1OC 35.6%, CCN(CC)S(=O)(=O)c1ccc(/C=C/C(=O)OCC(=O)Nc2ccc(C(N)=O)cc2)cc1 -5.2%, CC(=O)c1c(C)[nH]c(C(=O)OCC(=O)Nc2cc(Cl)ccc2[N+](=O)[O-])c1C 9.3%, COc1cc(/C=N/NC(=O)c2ccncc2)ccc1OCCN1CCCCC1 -4.3%, C=C(C)CN(CC)c1nc(N)c2c(N)nc3c(c2c1C#N)CC(=O)N3C12CC3CC(CC(C3)C1)C2 2.4%, Cn1ccnc1SCC(=O)c1c[nH]c2ccccc12 4.5%, CN(CCO)C1=CC(=O)CC(C)(C)C1 -12.5%, CCCCn1c(=S)[nH]c2ccc(N3CCOCC3)cc2c1=O -8.1%, O=c1c2c([nH]c3ccc(Br)cc13)CCCC2 -15.1%, CN1CCN(NC(=S)Nc2ccc(OC(F)F)cc2)CC1 -15.1%, COc1cc(/C=C2\SC(c3ccc(C)cc3)=NC2=O)cc(OC)c1O 26.7%, COC(=O)C1CCN(C2CC(=O)N(c3cc(C)cc(C)c3)C2=O)CC1 (configuration not stated) -1.3%, CC[n+]1c(/C=C/Nc2ccccc2)oc2ccccc21 1.7%, CCOc1ccccc1NC(=O)NCc1cccnc1 0.3%, Cc1cccc(C(=O)CC(=O)c2cc(Cl)ccc2O)c1 5.2%, CC1(c2ccccc2)NC(=O)N(CC(=O)Nc2cc(S(=O)(=O)N3CCOCC3)ccc2Cl)C1=O (configuration not stated) 1.7%, Cc1cccnc1Nc1nc(-c2ccc(O)cc2)cs1 -10.5%, COc1ccc(-c2oc3cc(OC)c(O)c(OC)c3c(=O)c2OC)cc1O 3.4%, O=c1[nH]c2cc3c(cc2cc1C(c1nnnn1C1CCCC1)N1CCCc2ccccc21)OCCO3 (configuration not stated) 12.8%, CCOC(=O)COc1ccc(S(=O)(=O)NCC2CCCO2)cc1 (configuration not stated) -1.8%, NC(=S)N/N=C\c1c2ccccc2cc2ccccc12 -64.6%, O=C(COC(=O)c1ccc(Cl)nc1)c1ccc2c(c1)OCCO2 -10.6%, Nn1c(SCC(=O)Nc2ccc3c(c2)OCO3)nnc1C1CC1 5.7%, CCCCCC(=O)Nc1ccc2ccccc2c1 16.7%, CN1CCN(C(=O)c2sc(=S)n(-c3ccccc3)c2N)CC1 2.8%, N#CCSCC(=O)Nc1ccccc1 7.9%, Cc1cc(F)ccc1S(=O)(=O)N1CCCOC1CNC(=O)C(=O)NCc1ccco1 (configuration not stated) -3.1%, Cc1ccc(-n2nc3c4c(cccc4c2=O)-c2ccccc2-3)cc1 14.2%, FC(F)(F)c1cccc(Cn2c3[n+](c4ccc(C(F)(F)F)cc42)CCCCC3)c1 1.3%, COC(=O)c1ccc(C2C(Oc3ccc(OC)cc3)C(=O)N2CCc2ccc(F)cc2)cc1 (configuration not stated) -0.6%, CCOC(=O)C1=C(C)N(C)C(=O)NC1c1cc2c(cc1[N+](=O)[O-])OCO2 (configuration not stated) 35.3%, Clc1ccc(/C=N/Nc2ccccn2)cc1 -8.3%, N/C(COc1ncn(-c2ccccc2)n1)=N\S(=O)(=O)c1ccc(Cl)cc1Cl 9.1%, COc1ccc(/C=N\NC(=O)c2cccc([N+](=O)[O-])c2)cc1Cn1cc([N+](=O)[O-])cn1 10%, COCc1cc(CN2CCCC2)c(O)c2ncccc12 41%, Cc1c(Br)c(=O)oc2c(Br)c(O)ccc12 -26.1%, CCCOc1ccc(CNC(=S)NCc2ccc(OC(C)C)cc2)cc1 6.1%, CSc1cccc(NC(=S)N2CCC(N(C)C3CCCCC3C)CC2)c1 (configuration not stated) -2.7%, O=C1c2ccccc2C(=O)N1c1ccc(-c2nc3ccccc3o2)cc1 -2.8%, CCOc1ccc(CCNC(=O)c2ccc(N3CCCC3=O)cc2)cc1OCC 1.3%, CCN1CCN(C(=O)C(C)Nc2cc(Cl)c(OC)cc2OC)CC1 (configuration not stated) 26.6%, Cc1nn(Cc2cccc(C(=O)NC3CCCCC3)c2)c(C)c1Cl 7.3%, Cc1ccc(NCC(=O)N/N=C/c2c[nH]c3ccccc23)cc1 0%, O=[N+]([O-])c1cccnc1NCc1cccs1 -2.4%, CCc1cc(C(=O)NNC(=S)Nc2ccccc2C)cs1 -8.6%, CC(=O)c1ccc(Nc2cc(C)nc3ccc(C)cc23)cc1 11.3%, COc1ccccc1/C=N/Nc1nncc2ccccc12 2.9%, CCN1CCCC1CNC(=O)CSc1cc(=O)n(C)c2cc(Cl)ccc12 (configuration not stated) -0.3%, O=c1c2ccccc2oc2nc(-c3ccco3)n(-c3ccccc3)c(=O)c12 1.3%, CN(C)C(=O)N1CCC(C(=O)NCc2ccccc2Cl)CC1 3.2%, CCOC(=O)c1[nH]c2ccc(OC)cc2c1NC(=O)/C=C/c1ccc2c(c1)OCO2 -2.7%, COc1ccc2nc(N=Nc3ccc(N(C)C)cc3)sc2c1 -5.8%, Cc1ccc(C(=O)NC(=S)Nn2cnnc2)cc1 12.4%, COc1cc(C(=O)O/N=C2/C=C(C)C(=O)C=C2C)cc(OC)c1OC 29.1%, CC1CCCC2(C1)NC(=S)N(c1ccccc1)N2 (configuration not stated) -48.4%, O=C(O)C1OC(Oc2c(-c3ccc(O)c(O)c3)oc3cc(O)cc(O)c3c2=O)C(O)C(O)C1O (configuration not stated) 23.4%, CCn1c(SCC(=O)N2CCN(c3ccc(F)cc3)CC2)nnc1-c1ccncc1 8.1%, COc1ccc(-c2nc(SC)n(C)c(=O)c2C#N)cc1OC 13.4%
